What all share (assay): Primary qHTS to identify gynecologic anti-cancer compounds using libraries of approved drugs and bioactive compounds (AID 1345084); also: nearly all actives have a fitted effect of over 55% in size
Holding throughout (conditions): Gynecologic cancer cell panel viability, ATPlite luminescence, 48 h; series mostly up to 57.5 µM

The test system of one assay is OV90. Summed up: (§1)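 Measured: luminescence after ATPlite addition (15 min, RT). Exposure: 48 h, 37 C, 5% CO2.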
The subject of the next assay is PA-1. The method in brief: as §1
The test system of a further assay is Tov-21-G. Summed up: as §1
For another assay, the system named is Tov112D. The method in brief: as §1
The next assay relates to SKOV3. Summed up:
as §1

Inconclusive results are not listed. Calls of active or inactive are those of the source. Calls follow the shape of the dose curve; as a rule, active = well fitted cell-killing curve with a large enough effect; inconclusive = small, poorly fitted or top-dose-only effect, or effect the other way; inactive = flat fitted curve, though single readings scatter.
Potency is read from the fitted curve at half-maximal effect.

Consider `N#Cc1ccc(COc2ccc(-c3cccc4nc(NC(=O)C5CC5)nn34)cc2)cn1`, for which the Potency entry in the assay on OV90, in the assay on PA-1 and in the assay on Tov-21-G was “inactive” throughout.

On to `OC1(CN2CCC(COc3noc4cccc(O[C@@H]5CCOC5)c34)CC2)CCOCC1`, for which the Potency result in the assay with OV90, in the assay on PA-1, in the assay with Tov-21-G and in the assay with Tov112D was “inactive” throughout.

`CN1CCN(Cc2ccc(NC(=O)Cc3ccc(Oc4cc(NC(=O)C5CC5)ncn4)cc3)cc2C(F)(F)F)CC1`: the Potency in the assay on OV90 was 4.47 µM (active); in the assay on PA-1, 5.62 µM (active); with Tov-21-G, 6.31 µM (active); in the assay on Tov112D, 5.62 µM (active).

As to `CCOC(=O)N1CCC(CN(Cc2ccc(Cl)cc2)Cc2ccc([N+](=O)[O-])s2)C1` (configuration not stated), the Potency result with OV90, in the assay on PA-1 and in the assay on Tov-21-G was “inactive” each time.

Turning to `C=C1CC(=O)C2OC2(C)CC2OC(=O)C(=C)C2C(O)C1OC(=O)/C(C)=C\C` (configuration not stated), the Potency result with OV90, with PA-1, in the assay on SKOV3 and in the assay on Tov112D was “inactive” throughout.

With `CC[C@H](C(=O)Nc1ccccc1N1CCCC1)c1ccccc1`, the Potency result with OV90, in the assay with PA-1, in the assay with Tov-21-G and in the assay on Tov112D was “inactive” each time.

`CC(O)(C(=O)C1CC1(CO)COC1OC(CO)C(O)C(O)C1O)C1C(O)CC2C3CC=C4CC(O)CC(O)C4(C)C3C(O)CC21C` (configuration not stated): the Potency is 4.47 µM (active) in the assay with OV90, 1.78 µM (active) in the assay with PA-1, 0.562 µM (active) with Tov-21-G and 0.562 µM (active) with Tov112D.

Consider `N#CC(CCCN1CCC(O)(c2ccc(Cl)cc2)CC1)(c1ccccc1)c1ccccc1`, for which, in the assay with OV90, the Potency is 15.8 µM (active). Moreover, the Potency entry in the assay on PA-1 and with Tov-21-G was “inactive” each time.

For the compound `CC(C)c1noc(C2CCN(c3ncnc(Nc4ccc(S(C)(=O)=O)cc4F)c3[N+](=O)[O-])CC2)n1`, the Potency result in the assay on OV90, in the assay on PA-1, in the assay with Tov-21-G and with Tov112D was “inactive” throughout.

As for `CC(=O)CC(=O)Nc1ccc(Cl)c(C(F)(F)F)c1`, the Potency result in the assay with OV90, in the assay with PA-1, in the assay with Tov-21-G and in the assay on Tov112D was “inactive” in each case.

For the origin of these results see PubChem BioAssay (NCATS).
